# Laboratory results taken from PubChem BioAssay (NCI).
# The panel holds about 83,000 compounds, 20% with a hit somewhere; the sample as a whole holds those more often.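 A percent growth of 40 corresponds to 60% growth inhibition; 0 means no net growth; -100 means all cells died. Active threshold: below 10.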 A number with no mark means an inactive call. Calls of active or inactive are those of the source.
# Columns and labels:
# Assay in all cases: NCI-60 one-dose screen, 48 h (100 = growth as untreated, 0 = no growth, -100 = all killed)
# Conditions in all cases: 10 µM unless noted
# [1] = test system: HT29 colon
# [2] = test system: SNB-75 CNS
# [3] = test system: SNB-19 CNS
# [4] = test system: U251 CNS
# [5] = test system: PC-3 prostate
# [6] = test system: SK-MEL-5 melanoma
# [7] = test system: UACC-62 melanoma
# [8] = test system: LOX IMVI melanoma
# [9] = test system: SK-MEL-28 melanoma
# [10] = test system: SK-MEL-2 melanoma
Structure (SMILES),growth [1],growth [2],growth [3] [%],growth [4],growth [5],growth [6],growth [7],growth [8],growth [9],growth [10]
O=C1NC(=O)/C(=C\c2ccccc2)C2=C1CCCC2,104%,102%,88,2.63% (active),20.3%,-78.7% (active),30%,-58.4% (active),36.3%,-74.2% (active)
O=C(/C=C/c1cc2ccccc2[nH]c1=O)c1ccc(O)cc1,55.5%,40.3%,57.4,21.9%,10.5%,96.1%,83.8%,26.8%,99.9%,83.7%
O=C(NCCCO)c1cc(Cl)ccc1O,3.68% (active),27.8%,31.1,12.3%,7.13% (active),18.4%,9.67% (active),13.3%,38%,-19% (active)
CCC(c1ccccc1)c1noc(CCN(CC)CC)n1 (centres undefined),117%,86.6%,105,98.1%,95.5%,102%,98.9%,100%,101%,19.4%
CCS(=O)(=O)OCCCl,104%,70%,94.3,92.1%,97.6%,103%,101%,98.5%,120%,83.7%
COC(=O)[C@]1(C(C)C)N[C@H](c2cn(-c3ccccc3)nc2-c2ccccc2)[C@@H]2C(=O)N(c3ccc(Cl)cc3)C(=O)[C@@H]21,98.1%,86.1%,99.1,97.4%,89.9%,101%,101%,92.1%,114%,86.9%
Cn1cc(-c2csc(-c3c[nH]c4ncccc34)n2)c2cc(Br)cnc21,50.6%,-28.8% (active),50.5,3.32% (active),34.9%,35.8%,32.5%,20.5%,27.7%,78.2%
S=C(Nc1ccc(C2=NCCN2)cc1)Nc1ccc(C2=NCCN2)cc1,101%,110%,105,97.9%,100%,96.6%,107%,96.7%,110%,111%
Cc1nn(-c2ccc(Cl)cc2)c2nc3c(nc12)c(=O)oc1ccccc13,99.7%,92.1%,100,93.9%,106%,114%,102%,101%,110%,107%
COc1cc(OC)c2sc(-c3ccc(-n4cncc4-c4ccc(N)cc4)cc3)nc2c1,62.6%,86.1%,71.2,59.3%,67.7%,56.6%,96.6%,62.7%,97.5%,97.6%
C/C(=N\N1CC(=O)NC1=O)c1ccc([N+](=O)[O-])o1,102%,96.4%,99.3,102%,93.8%,93.4%,83.2%,67.5%,117%,106%
COc1cc2c(c(OC)c1OC)-c1ccc(NN(C(=O)c3ccccc3)C(=O)c3ccccc3)c(=O)cc1[C@@H](NC(C)=O)CC2 (tested in a mixture with another compound),6.31% (active),27.7%,49.1,24.8%,40.9%,20.2%,59.6%,,52.9%,10.4%
Cn1cc(-c2csc(-c3cn(C)c4ncccc34)n2)c2cc(Br)cnc21,100%,73.1%,98.5,87.9%,68.5%,79.3%,82.9%,81.9%,92.1%,111%
Cc1ccc(NC(=O)CSc2nnc3n(Cc4ccccc4)c(=O)c4c(C)c(C(N)=O)sc4n23)cc1,35%,-46.4% (active),68.6,38.3%,81.5%,77.1%,55.8%,59.9%,13.9%,44.4%
OC(CCC(O)(c1ccccc1)c1ccccc1)(c1ccccc1)c1ccccc1,78.4%,83.9%,106,87.7%,24.4%,90.6%,62.2%,71.4%,112%,97.5%
CC/C(=C\c1ccc(N(C)C)cc1)c1nc2ccccc2c(=O)[nH]1,81.7%,88.3%,102,86.3%,107%,97.4%,84.1%,94.2%,152%,-13.9% (active)
Cn1cc(-c2csc(-c3c[nH]c4ncccc34)n2)c2cc(F)cnc21,90.6%,66.2%,89,83.3%,69.1%,61.4%,64.7%,64.3%,96.2%,89.7%
COc1cccc(C2C(C#N)=C(N)Oc3cc(OC)ccc32)c1 (centres undefined),-21.2% (active),46.1%,44.1,3.36% (active),-2.64% (active),-4.55% (active),30.9%,13.2%,56.2%,19.8%
CCN(CC)c1ccc(C(O)C2=CC(=O)c3ccccc3C2=O)cc1 (centres undefined),9.6% (active),24.9%,15.3,-80.9% (active),-2.59% (active),-38% (active),-45.3% (active),-51.8% (active),-23.1% (active),-27.9% (active)
